PTHR1 ag = qHTS for PTHR1 Agonists: Primary Screen | Parathyroid hormone/parathyroid hormone-related peptide receptor (Homo sapiens), Q03431 | HEK293 GP2 PTHR1 cells, GloSensor cAMP luminescence, 1 h | Potency, µM (series often up to 115 µM), for the others: at the top dose activation, usual class: activators | actives 0.075% (n = 410,000); note: potency is the fitted concentration of half-maximal effect; nearly all actives have a fitted effect of over 55% in size
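HEK-293-derived GP2 cells expressing PTHR1 and a GloSensor cAMP reporter, 3,000/well, plated overnight, given luciferin plus IBMX (each 0.5 mM as added) for 1 h at 37 °C, then compound for 1 h at 37 °C. Luminescence was read after 15 min at room temperature.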
DRD3 antagonist = qHTS of D3 Dopamine Receptor Antagonist: qHTS. D(3) dopamine receptor (Homo sapiens), P35462. D3R cells, DiscoveRx beta-arrestin luminescence, antagonist mode; hits give low values. max response, negative = inhibition, %. actives 2.5% (n = 360,000); in the data active = max response below about -50%; inconclusive = no clear call, values can overlap the other calls; note: % is set by controls: 0 for no effect and ±100 for the full control effect
Target sequence (P35462 whole entry, looked up): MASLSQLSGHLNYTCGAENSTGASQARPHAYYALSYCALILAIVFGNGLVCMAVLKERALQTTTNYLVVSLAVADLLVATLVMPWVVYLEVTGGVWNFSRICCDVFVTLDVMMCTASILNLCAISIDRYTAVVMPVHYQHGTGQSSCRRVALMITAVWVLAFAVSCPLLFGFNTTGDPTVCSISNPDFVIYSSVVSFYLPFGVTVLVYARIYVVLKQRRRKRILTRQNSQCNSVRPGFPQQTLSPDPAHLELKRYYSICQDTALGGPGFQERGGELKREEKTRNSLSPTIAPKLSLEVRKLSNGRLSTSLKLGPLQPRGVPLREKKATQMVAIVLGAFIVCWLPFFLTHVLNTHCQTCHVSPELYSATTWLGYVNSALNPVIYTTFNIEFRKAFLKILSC
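Cells expressing the human receptor were seeded at 1500 cells/well, incubated overnight at 37 degrees C in 5% CO2, then exposed to library compounds with dopamine controls for 90 minutes at 37 degrees C before luminescent detection.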
BRCA1 expr act = qHTS Assay to Identify Small Molecule Activators of BRCA1 Expression; MCF7-BRCA1-FFLuc reporter, luminescence, 48 h; response scale: scaled: vehicle 0%, 10 µM genistein 100%; Potency, µM (titrated, usually from 46.1 µM), inactives show at the top dose activation, hits mostly activators; actives 1.1% (n = 380,000); AID 624202, 2012; note: potency is the fitted concentration of half-maximal effect; nearly all actives have a fitted effect of over 80% in size
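Compounds are tested at multiple concentrations on MCF7 BRCA1-luciferase reporter cells seeded at 2000 per well; after 48 h, a single luminescence end-point is taken and curves fitted to the normalized data.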
RGS4 inh = Inhibitors of Regulator of G Protein Signaling (RGS) 4: qHTS; AID 504845, 2011; Potency, µM (series often up to 114 µM), without a hit: at the top dose activity change, negative = inhibition, most hits filed as inhibitors; Transcreener GDP fluorescence polarization, RGS4-accelerated GTP hydrolysis; Regulator of G-protein signaling 4 (Homo sapiens), P49798; actives 0.039% (n = 390,000); note: potency is the fitted concentration of half-maximal effect; % is set by controls: 0 for no effect and ±100 for the full control effect; nearly all actives have a fitted effect of over 75% in size
Target sequence (P49798 whole entry, looked up): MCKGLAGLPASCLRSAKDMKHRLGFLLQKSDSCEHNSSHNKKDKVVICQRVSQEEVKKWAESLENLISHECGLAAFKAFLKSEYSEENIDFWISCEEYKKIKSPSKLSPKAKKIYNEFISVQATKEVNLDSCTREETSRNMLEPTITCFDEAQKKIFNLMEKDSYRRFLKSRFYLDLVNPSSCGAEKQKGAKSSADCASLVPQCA
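MLSMR compounds (23 nl, pin-transferred) preincubated 10 min at room temperature with a 500nM (2x) first reagent, then RGS4 at 900nM (2x) plus Transcreener GDP mix added; fluorescence polarization (620/688 nm) read before and after 90 min at 30 °C.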
B2AR arrestin = qHTS assay of beta-arrestin-biased ligands of beta2-adrenergic receptor; Beta-2 adrenergic receptor (Homo sapiens), P07550; beta-arrestin recruitment to beta2AR, cell-based reporter; Potency, µM (titrated, usually from 46.1 µM), for the others: at the highest dose activation, actives largely listed as activators; actives 0.02% (n = 330,000); AID 492947, 2010;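 note: potency is the fitted concentration of half-maximal effect; 0% = DMSO controls and full agonism = EC100 isoproterenol or metaproterenol; nearly all actives have a fitted effect of over 65% in size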
DRD3 agonist = qHTS of D3 Dopamine Receptor Agonist: qHTS. actives 0.58% (n = 410,000). AID 652048, 2013. D(3) dopamine receptor (Homo sapiens), P35462. D3R DiscoveRx beta-arrestin cells, luminescence, 90 min. max activation, %; in the data active = max activation above about 30%; note: 0% is about no effect
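Cells at 1500/well, incubated overnight, then treated with pinned compounds (dopamine as control) for 90 min at 37 degrees C. DiscoveRx reagent added for 30 - 60 minutes at room temperature; luminescence read.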
Active calls of the source: *; i = inactive; ? = inconclusive; nt = not tested or not shown; [ ] = remark or other dose. Shown are actives, neighbours in structure and some others; about 3.7% of the full set was active somewhere. Unless noted, calls come from the whole dose curve; as a rule, active = well fitted curve in the direction sought with a large enough effect; inconclusive = small, poorly fitted or top-dose-only effect, or another doubt; inactive = no such curve, though single readings can be large; an effect the other way counts as inactive or inconclusive.

SMILES	PTHR1 ag	DRD3 antagonist	BRCA1 expr act	RGS4 inh	B2AR arrestin	DRD3 agonist
CCc1nn(CCCC(=O)NCc2cc(Br)ccc2OC)c(=O)c2cc3occc3n12	-8%	10	0%	?	0%	4
Brc1ccc(CN2CCN(Cc3c[nH]c4ccccc34)CC2)cc1	-38%	-64*	-57%	1%	0%	-41
O=C(N/N=C/C1C(c2ccccc2)C1(Cl)Cl)c1cccc(Br)c1 (stereo unspecified)	i	-53*	-14%	-22%	0%	-3
COc1ccc(NC(=O)C2CCN(Cc3cnn(-c4ccccc4)c3-n3cccc3)CC2)cc1OC	i	-73*	-15%	15%	nt	-16
COc1ccccc1OCC(=O)Nc1cccc(-c2nnc(-c3ccco3)o2)c1	-14%	3	5µM*	11%	0%	-1
O=c1c2c(n3cnnc3n1-c1ccccc1)-c1ccccc1CC21CCCC1	i	-23	-33%	15%	3%	1
CCOC(=O)c1cc2cc(OC)ccc2[nH]1	-29%[57.5 µM]	-4	5.6µM*	-12%	0%	7
NC(CSS(=O)(=O)O)=NCCC12CC3CC(CC(O)(C3)C1)C2	-21%	-21	49%	?	-1%	1
O=C(Nc1ccccc1C(F)(F)F)C1CCN(S(=O)(=O)c2ccccc2)CC1	-43%	nt	nt	3%	nt	3
CC(=O)c1sc(NC(=O)C2CC(=O)N(Cc3ccccc3)C2)nc1-c1ccccc1 (stereo unspecified)	-24%	6	-12%	13%	0%	0
COc1ccccc1CC(=O)Nc1ccc(S(=O)(=O)N(C)C2CCN(C)CC2)cc1	-13%	-51*	0%	6%	0%	-21
CCOc1ccccc1N1CCN(Cc2cccc(OC)c2OC)CC1	i	-89*	2%	15%	0%	-2
Cc1ccc(SCC(=O)c2ccc[nH]2)cc1	-1%	3	3.2µM*	-1%	0%	2
O=C(Nc1ccc(Br)cc1)/C(=C/c1cccc([N+](=O)[O-])c1)NC(=O)C1CCCCC1	i	-63*	-17%	7%	0%	-9
Cc1ccc(C)c(N2CCN(CCCNC(=O)Cn3cccc3C(=O)c3ccccc3C)CC2)c1	-42%	-57*	-90%	11%	0%	-8
O=C(/C=C/c1c(Cl)cccc1Cl)N1CCOCC1	i	-15	44%	7%	0%	2
Cc1ccsc1C=C1C(=O)c2ccccc2C1=O	-94%	-56*	19%	-34%	0%	-3
C#Cc1ccc(NC(=O)C2(C)CCN2C(=O)C2(c3ccccc3)CCCC2)cc1 (stereo unspecified)	i	13	-29%	nt	nt	4
O=c1[nH][nH]c(C(F)(F)F)c1C=NCc1ccc(Cl)cc1	i	-84*	-1%	-7%	0%	-3
C(=C\c1ccccc1)/CN1CCN(C(c2cc3ccccc3o2)c2nnnn2Cc2ccccc2)CC1 (stereo unspecified)	i	-104*	-5%	nt	nt	-15
COc1ccc(Br)cc1S(=O)(=O)N(CC(=O)N1CCOCC1)c1ccccc1	-56%[57.5 µM]	-120*	0%	23%	0%	-7
CCN(CC)CCOC[C@H]1O[C@@H](O)[C@H](OCCN(CC)CC)[C@@H](O)[C@@H]1O	nt	nt	nt	nt	nt	5
CCOC(=O)c1cnc(-n2nc(C)cc2C)nc1NC	-14%	?	39%	24%	18µM*	1
CCN(CC(=O)Nc1ccc(NC(C)=O)cc1)C(=O)c1c(C)nn(Cc2ccc(C)cc2)c1Cl	-6%	4	-7%	22%	nt	2
Cc1nc2c([nH]c3ccc(Br)cc32)s1	-7%	-101*	18%	1%	0%	1
SMILES	PTHR1 ag	DRD3 antagonist	BRCA1 expr act	RGS4 inh	B2AR arrestin	DRD3 agonist
Cc1c(NC(=O)c2cccc(NC(=O)Cc3ccccc3F)c2)c(=O)n(-c2ccccc2)n1C	i	6	13%	-2%	0%	9
O=C(CC1CCCC1)Nc1ccc2c(c1)CCC2	-17%	1	10µM*	-24%	0%	1
O=C(c1n[nH]c(=O)c2ccccc12)N1CCOCC1	-7%[57.5 µM]	-59*	-8%	-15%	0%	-6
Cc1ccc2nc(N3CCN(C(=O)c4cccs4)CC3)c(C#N)cc2c1	i	15	-8%	-23%	0%	-4
CC(=O)c1ccc(OCc2cc(C(=O)N(C)Cc3nc4c(C)cccc4[nH]3)no2)cc1	-31%	16	-19%	-21%	0%	2
CC(C)Oc1cccc(C(=O)C2CCCN(Cc3cnc(N4CCCC4)s3)C2)c1 (stereo unspecified)	-14%	-83*	-28%	6%	0%	-18
CCOC(=O)CNC(=O)c1ccc(SCC)cc1	15%	-9	13µM*	-1%	0%	-7
COc1ccc(N2CCN(C(c3cccc(OC)c3OC)c3nnnn3C3CCCC3)CC2)cc1 (stereo unspecified)	-2%	-20	-42%	-37%	0%	-13
C=CCc1cc(Cl)ccc1OCCNCCN1CCOCC1	i	?	-7%	-4%	-1%	-10
Cc1onc(-c2c(F)cccc2Cl)c1C(=O)O/N=C(\N)c1ccc([N+](=O)[O-])o1	0%	8	-27%	2%	0%	33*
CN1CCN(C2=Nc3cc(Cl)ccc3Nc3ccccc32)CC1	i	-81*	-28%	-7%[56.9 µM]	0%	nt
Cc1cc(NC(=O)CSc2nc3cc4c(cc3c(=O)n2CCc2ccccc2)OCO4)no1	-21%[57.5 µM]	-53*	9%	-33%	0%	2
COc1ccc(-n2ncc3c2ncn2nc(COc4ccc(Cl)cc4)nc32)cc1	11%	nt	nt	-9%	nt	-3
O=Cc1ccc(OCc2ccccn2)cc1	-6%[57.5 µM]	7	62%	4%	0%	-6
CCC(C)NCCOCCOc1ccc(Br)cc1 (stereo unspecified)	i	-17	-11%	14%	0%	-12
COc1ccccc1CC(=O)c1ccc(OCc2ccccc2)cc1	-49%	0	8.9µM*	-1%	-1%	-7
COc1ccccc1C(=O)Nc1ccccc1SC(=O)c1ccccc1OC	-37%	-57*	-1%	-51%	0%	-16
COc1ccc(C2CC(=O)Nc3c2c(=O)nc2c(C)cccn32)cc1 (stereo unspecified)	i	nt	9%	-2%	nt	8
Cc1cc([N+](=O)[O-])cc2ncccc12	i	-75*	-3%	-11%	0%	-13
